The source of these data is PubChem BioAssay (NCI).

About 83,000 compounds went through this panel and 20% of them were active in at least one assay; those are over-represented in the sample as a whole.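 Activity criterion: percent growth below 10, measured after cells in 96-well plates were exposed to a single compound concentration for 48 hours.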 Unmarked numbers belong to inactive results. Active and inactive are the calls of the source.

Holding throughout (assay): NCI-60 one-dose screen, 48 h (100 = growth as untreated, 0 = no growth, -100 = all killed)
One experiment has as its system SN12C renal. The settings on record: 10 µM unless noted.
For the next experiment, the system named is UO-31 renal. The following applies: 10 µM unless noted.
Another experiment relates to TK-10 renal. The settings on record: 10 µM unless noted.
For a further experiment, the system named is ACHN renal. The following applies: 10 µM unless noted.
A further experiment relates to CAKI-1 renal. The settings on record: 10 µM unless noted.
In a further experiment the test system is CCRF-CEM leukemia. The settings on record: 10 µM unless noted.
A further experiment concerns MOLT-4 leukemia. The following applies: 10 µM unless noted.
A further experiment concerns SR leukemia. The settings on record: 10 µM unless noted.
Another experiment relates to OVCAR-8 ovarian. The following applies: 10 µM unless noted.
A further experiment relates to OVCAR-5 ovarian. The following applies: 10 µM unless noted.
The test system of a further experiment is OVCAR-4 ovarian. The settings on record: 10 µM unless noted.
In another experiment the test system is SK-OV-3 ovarian. The following applies: 10 µM.
In a further experiment the test system is IGROV1 ovarian. The following applies: 10 µM unless noted.
Another experiment has as its system OVCAR-3 ovarian. The settings on record: 10 µM unless noted.
The subject of a further experiment is HS 578T breast. The following applies: 10 µM unless noted.
The next experiment relates to NCI/ADR-RES ovarian. The following applies: 10 µM unless noted.
The subject of a further experiment is A498 renal. The settings on record: 10 µM unless noted.
Another experiment relates to RPMI-8226 leukemia. The settings on record: 10 µM.

As to `N#Cc1c(O)c2c(c(O)c1C#N)C(=O)c1ccccc1C2=O`, the growth was 0.389% (active) in the experiment on SN12C renal; 68.3% in the experiment on UO-31 renal; 87.5% with TK-10 renal; 56.2% in the experiment on ACHN renal; 85.7% with CAKI-1 renal; 24.4% in the experiment on CCRF-CEM leukemia. Besides, the growth in the experiment on MOLT-4 leukemia was 8.65% (active); with SR leukemia it was 15.4%; with OVCAR-8 ovarian it was 2.33% (active); with OVCAR-5 ovarian, 108%; in the experiment on OVCAR-4 ovarian it was 10.9%; in the experiment on SK-OV-3 ovarian it was 109%. Also, the growth was 23.9% in the experiment with IGROV1 ovarian, -9.86% (active) in the experiment on OVCAR-3 ovarian, 70.1% with HS 578T breast and 0.847% (active) with NCI/ADR-RES ovarian.
In the case of `O=c1nc(NO)[nH]c(=O)n1Cc1ccccc1`, the growth with SN12C renal was 113%; in the experiment on UO-31 renal, 90.3%; in the experiment with ACHN renal, 101%; with CAKI-1 renal, 93.1%; with A498 renal, 100%; in the experiment with CCRF-CEM leukemia, 108%. For the same compound, the growth was 109% in the experiment on MOLT-4 leukemia; 107% in the experiment with SR leukemia; 104% with RPMI-8226 leukemia; 104% in the experiment with OVCAR-8 ovarian; 101% in the experiment on OVCAR-5 ovarian; 97% with OVCAR-4 ovarian. Besides, the growth in the experiment on SK-OV-3 ovarian was 99.3%; with IGROV1 ovarian, 106%; with OVCAR-3 ovarian, 120%; with HS 578T breast it was 100%; in the experiment on NCI/ADR-RES ovarian it was 105%.
As for `O=c1nc(NO)[nH]c(=O)n1Cc1ccc(F)cc1`, the growth in the experiment on SN12C renal is 107%; with UO-31 renal, 84.2%; in the experiment with ACHN renal, 101%; in the experiment with CAKI-1 renal, 111%; with A498 renal it was 128%; with CCRF-CEM leukemia, 105%. Moreover, the growth was 103% in the experiment with MOLT-4 leukemia; 105% in the experiment on RPMI-8226 leukemia; 109% in the experiment with OVCAR-8 ovarian; 91.5% in the experiment with OVCAR-4 ovarian; 105% with SK-OV-3 ovarian; 97.3% with IGROV1 ovarian. The growth in the experiment on OVCAR-3 ovarian was 112%; in the experiment with HS 578T breast, 112%; in the experiment with NCI/ADR-RES ovarian it was 107%.
`COc1cc(C(F)(F)F)ccc1-c1cc(-c2ccc(F)cc2)n[nH]1`: the growth in the experiment with SN12C renal was 85.2%; in the experiment with UO-31 renal it was 59.6%; in the experiment with ACHN renal, 77%; with CAKI-1 renal, 78.4%; in the experiment on A498 renal, 95.1%; in the experiment on MOLT-4 leukemia, 91.2%. In addition, the growth in the experiment on SR leukemia was 107%; in the experiment with RPMI-8226 leukemia, 67.5%; in the experiment with OVCAR-8 ovarian, 84.7%; in the experiment with OVCAR-4 ovarian, 71.2%; in the experiment with SK-OV-3 ovarian, 104%; with IGROV1 ovarian, 80.6%. For the same compound, the figures for the growth with OVCAR-3 ovarian, in the experiment with HS 578T breast and in the experiment with NCI/ADR-RES ovarian were 91.9%, 96.3% and 91.5%, respectively.
For the compound `Cc1ccc(C(=O)Nc2ccccc2N)cc1`, the growth in the experiment with SN12C renal was 64%; in the experiment on UO-31 renal, 37.4%; in the experiment with ACHN renal it was 87.7%; in the experiment with CAKI-1 renal, 93.7%; with A498 renal, 54.9%; in the experiment on CCRF-CEM leukemia it was 4.67% (active). The growth was 30.9% in the experiment with MOLT-4 leukemia; 68% in the experiment on SR leukemia; 15% in the experiment with RPMI-8226 leukemia; 59.5% in the experiment on OVCAR-8 ovarian; 51.1% in the experiment on OVCAR-5 ovarian; 99.5% in the experiment on OVCAR-4 ovarian. Moreover, the growth in the experiment with SK-OV-3 ovarian was 92.9%; in the experiment on IGROV1 ovarian, 70.1%; in the experiment on OVCAR-3 ovarian, 90.8%; with HS 578T breast, 71.4%; in the experiment on NCI/ADR-RES ovarian it was 44.2%.
For the compound `CNc1ccc(Br)cc1-c1n[nH]c(=O)[nH]c1=O`, the growth with SN12C renal is 108%; with UO-31 renal, 71.3%; in the experiment with ACHN renal, 94.6%; with CAKI-1 renal, 76%; in the experiment with A498 renal, 89.7%; with CCRF-CEM leukemia it was 102%. Moreover, the growth in the experiment with MOLT-4 leukemia was 99.5%; with SR leukemia, 103%; with RPMI-8226 leukemia, 104%; with OVCAR-8 ovarian, 100%; in the experiment on OVCAR-5 ovarian, 98.3%; with OVCAR-4 ovarian, 90.9%. Also, the growth in the experiment with SK-OV-3 ovarian is 102%; in the experiment on IGROV1 ovarian it was 106%; in the experiment on OVCAR-3 ovarian, 116%; in the experiment on HS 578T breast, 84.1%; in the experiment on NCI/ADR-RES ovarian it was 105%.
Consider `COc1cc2oc(-c3ccc(O)cc3)cc(=O)c2c(O)c1I`, for which the growth in the experiment with SN12C renal is 100%; in the experiment with UO-31 renal, 93%; with TK-10 renal, 109%; in the experiment with ACHN renal, 98.7%; in the experiment with CAKI-1 renal, 96.6%; in the experiment with CCRF-CEM leukemia, 94.9%. Further, the growth in the experiment with SR leukemia was 79.3%; in the experiment on RPMI-8226 leukemia, 87.1%; in the experiment with OVCAR-8 ovarian, 96.3%; in the experiment with OVCAR-5 ovarian it was 104%; with IGROV1 ovarian, 114%; with OVCAR-3 ovarian it was 117%. The growth is 103% with HS 578T breast and 98% in the experiment on NCI/ADR-RES ovarian.
On to `Cc1ccc(N=c2nc3sc4c(C)ccc(C)c4n3c(N)c2C#N)cc1`, for which the growth in the experiment on SN12C renal is 108%; in the experiment on UO-31 renal, 89.6%; in the experiment on ACHN renal it was 103%; with CAKI-1 renal, 88.4%; in the experiment with A498 renal, 110%; with CCRF-CEM leukemia, 85%. Also, the growth in the experiment on SR leukemia was 111%; in the experiment with RPMI-8226 leukemia, 85.1%; in the experiment with OVCAR-8 ovarian, 104%; in the experiment with OVCAR-5 ovarian, 104%; with OVCAR-4 ovarian, 88.9%; in the experiment with SK-OV-3 ovarian, 96.3%. For the same compound, the growth was 95.1% with IGROV1 ovarian, 106% in the experiment with OVCAR-3 ovarian, 104% in the experiment on HS 578T breast and 106% in the experiment with NCI/ADR-RES ovarian.
Consider `CCOC(=O)C1=C(C)N2C(=NC3=C(CCCC/C3=C\c3cc(OC)c(OC)c(OC)c3)C2c2cc(OC)c(OC)c(OC)c2)S1` (stereo not given), for which the growth in the experiment on SN12C renal is 75.2%; with UO-31 renal, 54.3%; with ACHN renal it was 69.6%; in the experiment with CAKI-1 renal it was 65.6%; in the experiment with A498 renal, 52%; in the experiment with CCRF-CEM leukemia, 70.9%. Besides, the growth in the experiment with MOLT-4 leukemia was 45.3%; with SR leukemia, 47.4%; in the experiment on RPMI-8226 leukemia, 32.7%; in the experiment on OVCAR-8 ovarian, 63.6%; in the experiment on OVCAR-5 ovarian, 85.6%; in the experiment with OVCAR-4 ovarian, 69.3%. The growth in the experiment with SK-OV-3 ovarian was 77.8%; in the experiment on IGROV1 ovarian it was 71.6%; with OVCAR-3 ovarian it was 64.5%; with HS 578T breast it was 96.1%; in the experiment on NCI/ADR-RES ovarian, 62.1%.
For `O=c1[nH]c(=S)[nH]c(=O)n1Cc1cccc2ccccc12`, the growth in the experiment with SN12C renal is 101%; in the experiment on UO-31 renal, 93%; with ACHN renal, 97.7%; with CAKI-1 renal, 86.9%; in the experiment with A498 renal, 85.4%; with CCRF-CEM leukemia, 105%. Further, the growth is 102% with SR leukemia; 106% in the experiment on RPMI-8226 leukemia; 99.7% in the experiment on OVCAR-8 ovarian; 107% in the experiment on OVCAR-5 ovarian; 93.4% with OVCAR-4 ovarian; 102% with SK-OV-3 ovarian. The growth is 115% with IGROV1 ovarian, 113% in the experiment with OVCAR-3 ovarian, 102% in the experiment with HS 578T breast and 108% in the experiment with NCI/ADR-RES ovarian.
